Source: PubChem BioAssay AID504834 (National Center for Advancing Translational Sciences (NCATS), 2011)
Screen size: about 320,000 compounds; about 22,000 (6.9%) were called active. Inconclusive results (about 27%) are left out. Calls come from the whole dose curve; as a rule, active = well fitted inhibition curve with a large enough effect; inconclusive = small, poorly fitted or top-dose-only effect, or another doubt; inactive = no such curve, though single readings can be large or run the other way. For the sample, actives were picked, then their nearest neighbours and some compounds at random.

Assay: Primary qHTS for delayed death inhibitors of the malarial parasite plastid, 96 hour incubation
Settings: P. falciparum luciferase reporter growth; series mostly up to 28.7 µM; activity change, negative = inhibition: at the top concentration
Source text: The goal of this screen is to discover new antimalarial compounds that act by inhibiting the development of the apicoplast in the malarial parasite Plasmodium falciparum. The biochemical processes that make this organelle essential for erythrocytic stage parasites are not well understood. However, antibiotics such as azithromycin and tetracycline, which target the apicoplast translational machinery, have a potent antimalarial effect.
We have developed a cell-based assay that measures parasite growth based on the expression of an integrated copy of a firefly luciferase reporter. To detect small molecules that cause this "delayed death" phenotype, erythrocytes infected with the luciferase-expressing parasites were incubated with compounds for either one or two generations, corresponding to 48 and 96 hours, respectively. Compounds that inhibit parasite growth in the second generation, but not the first, should be enriched in antimalarials that target the apicoplast. Growth inhibition is detected by a decrease in luciferase activity.
Assay Provider: David Fidock and Eric Ekland, Columbia University
Keywords: NIH Roadmap, MLPCN, MLI, MLSMR, qHTS, NCGC, qHTS, malaria, luciferase, viability
Four microliters of infected erythrocytes (2% hematocrit, 0.05% parasitemia final concentration) in culture medium were dispensed and the plates incubated for 96 hours at 37 C in 5% CO2. Two microliters of luciferase detection reagent was added and luminescence was detected by a ViewLux (PerkinElmer) reader.
% is set by controls: 0 for no effect and ±100 for the full control effect; potency is the fitted concentration of half-maximal effect.

Structure (SMILES) | activity change, negative = inhibition | Potency
COc1ccc(N2CCN(C3CCCCC3NS(=O)(=O)c3ccccc3)CC2)cc1 (configuration not stated) | 19.5% (inactive) | –
Cc1ccc(S(=O)(=O)N2CCC(C(=O)OCC(=O)N(C)c3ccccc3)CC2)cc1C | -10.6% (inactive) | –
CCOC(=O)c1sc(NC(=O)COc2ncnc3ccccc23)c(C(=O)OCC)c1C | -21.2% (inactive) | –
Cc1cccc(C(=O)OC(C)C(=O)NC2CCCc3ccccc32)c1O (configuration not stated) | 92.5% (inactive) | –
CC(C)C[C@H](NC(=O)C1CC(=O)N(c2ccc3c(c2)OCCO3)C1)C(=O)NC1CCCC1 (some centres not stated) | -33.8% (inactive) | –
Cc1ccc(NC(=O)COC(=O)CN2CCCCCC2=O)c(C)c1 | 33.1% (inactive) | –
O=C(c1ccc(Br)o1)N1CCN(CCOc2ccccc2)CC1 | -12.7% (inactive) | –
Cc1ccc(NC(=O)Cn2c(C)csc2=O)cc1 | 57.6% (inactive) | –
CC(C)c1ccc2c(c1)c(SC(C)(C)C)c(CC(C)(C)C(=O)O)n2Cc1ccc(Cl)cc1 | – | 7.38 µM (active)
Fc1ccc(-c2ccc(NCCN3CCOCC3)nn2)cc1 | 15.4% (inactive) | –
CCc1ccccc1NC(=O)CSc1nnc(CCNC(=O)OC(C)(C)C)o1 | 14.6% (inactive) | –
Cc1ccc(C(=O)N2CCC(n3nccc3NC(=O)Nc3cccc(F)c3)CC2)cn1 | 0% (inactive) | –
COc1ccc(Nc2ncnc3sc(C)cc23)cc1 | 34.4% (inactive) | –
Cc1cc(=O)[nH]c2nnnn12 | 26% (inactive) | –
CCCCn1c(N)c(N(CC(C)C)C(=O)CSc2ccc([N+](=O)[O-])cc2)c(=O)[nH]c1=O | 8.89% (inactive) | –
C=Cc1ccc(C(=O)N2CCCC(CCC(=O)N3CCN(c4ccccn4)CC3)C2)cc1 (configuration not stated) | 37.2% (inactive) | –
COc1ccccc1CNC(=O)C1CCN(S(=O)(=O)c2ccc3c(c2)OCCO3)CC1 | 53.5% (inactive) | –
COC(=O)c1sc(NC(=O)COC(=O)C2CCC2)c(C(=O)OC)c1C | -1.55% (inactive) | –
COc1cccc(N2CC(NS(=O)(=O)c3cccs3)CC2=O)c1 (configuration not stated) | 8.83% (inactive) | –
COc1ccccc1CNS(=O)(=O)c1ccc(C)cc1 | 8.44% (inactive) | –
Cc1ccc(OCCOCCOc2ccc(Br)cc2/C=N\NC(=O)c2ccncc2)cc1 | – | 5.22 µM (active)
CCCCNC(=S)N/N=C1\CCCCc2ccccc21 | – | 9.28 µM (active)
COc1ccc(N(CC(=O)Nc2cc(OC)cc(OC)c2)S(=O)(=O)c2c(C)n[nH]c2C)cc1 | 3.89% (inactive) | –
O=C(Cc1c(F)cccc1Cl)N1CCN(C(=O)c2ccco2)CC1 | 149% (inactive) | –
COC(=O)c1cccc(NC(=O)c2cccc(N3C(=O)CCC3=O)c2)c1 | 32.1% (inactive) | –
CCC(=O)N1CCc2cc(S(=O)(=O)NC(C(=O)N3CCc4ccccc4C3)C(C)C)ccc21 (configuration not stated) | -1.47% (inactive) | –

Structure (SMILES) | activity change, negative = inhibition | Potency
CCOc1ccccc1NC(=O)CCc1nnc2ccc(NCc3ccco3)nn12 | – | 8.28 µM (active)
CC1CC(C)CN(S(=O)(=O)c2cccc3nonc23)C1 (configuration not stated) | 7.94% (inactive) | –
CCCOC(=O)c1[nH]c2c(c1C)C(=O)CC(c1cc(OC)c(OC)c(OC)c1)C2 (configuration not stated) | – | 11.7 µM (active)
CCCCCc1c(C)nc(N2CCN(Cc3ccc4c(c3)OCO4)CC2)[nH]c1=O | -3.03% (inactive) | –
CC(=O)Nc1c2c(nn1-c1cccc(C)c1)CSC2 | 20.2% (inactive) | –
Cn1cc(CNC(=O)c2ccc(OC3CCN(Cc4ccccn4)CC3)cc2)cn1 | 3.47% (inactive) | –
Cc1ccnc(N2C(=O)c3ccc([N+](=O)[O-])cc3C2=O)c1 | -15.9% (inactive) | –
O=C(Cc1cccs1)N/N=C/c1ccc(OCc2ccccc2)cc1 | – | 11.7 µM (active)
Cc1nc2nc(SCC(=O)NCc3ccco3)nn2c(C)c1Cc1ccccc1 | – | 10.4 µM (active)
O=C(COC(=O)c1ncc(Cl)c(Cl)c1Cl)NC1CCS(=O)(=O)C1 (configuration not stated) | 2.18% (inactive) | –
O=C(Nc1cccc(Cl)c1)OCc1ccccn1 | 154% (inactive) | –
Cc1ccc(-n2c(C)cc(/C=C(\C#N)C(=O)NCC3CCCO3)c2C)cc1 (configuration not stated) | – | 5.86 µM (active)
CCOc1ccccc1C1CC(c2ccccc2)Nc2nc(N)nn21 (configuration not stated) | 3.66% (inactive) | –
COc1ccc(C(=O)OCC(=O)c2ccc(Cl)s2)c(OC)c1OC | -21.3% (inactive) | –
CC(=O)c1cccc(NC(=S)N2CCN(S(C)(=O)=O)CC2)c1 | 47.9% (inactive) | –
Cc1nn(C)c(Cl)c1CN1CCC(n2nccc2NC(=O)C2CCCC2)CC1 | 30.4% (inactive) | –
C=CCn1c(SCC(=O)NC23CC4CC(CC(C4)C2)C3)nc(O)cc1=O | -29.2% (inactive) | –
CCc1ccccc1NC(=O)c1cccs1 | 79.6% (inactive) | –
CC(C(=O)N1CCN(c2ccccc2F)CC1)c1ccc([N+](=O)[O-])cc1 (configuration not stated) | – | 9.28 µM (active)
CCCCn1c(N)c(N(CCOC)C(=O)c2cccc(OCc3ccccc3)c2)c(=O)[nH]c1=O | -15.2% (inactive) | –
COc1ccc(NC(=S)N2CCc3cc(OC)c(OC)cc3C2)cc1 | 6.7% (inactive) | –
COCCN1C(=O)C(=O)/C(=C(/O)c2ccc(S(=O)(=O)N3CCOCC3)cc2)C1c1ccc(O)c(OC)c1 (configuration not stated) | 30% (inactive) | –
O=S(=O)(Oc1ccccc1C(=S)N1CCOCC1)c1ccc(Cl)cc1 | -6.25% (inactive) | –
CCc1nnc(NC(=O)Cc2cccs2)s1 | -22.2% (inactive) | –
O=C(COc1cccc(Cl)c1)NCc1ccccc1 | -11.8% (inactive) | –
O=C(CCCCCn1c(=S)[nH]c2ccsc2c1=O)NC1CCCCC1 | – | 13.1 µM (active)
